Among all 1,300 compounds or so, about 140 (11%) were called active. No rule for the calls is given here. Not all results are given here. Entries with a potency or affinity are not part of this list.
molecular target: Prostaglandin E2 receptor EP2 subtype (Homo sapiens) (UniProt P43116); test: EP2 receptor modulators, dose response, cell-based, human EP2, PGE2 EC50 shift (AID 1421); conditions: EP2-expressing cells, PGE2 EC50 shift by compound; at 20 µM
Sequence (P43116 whole entry, looked up): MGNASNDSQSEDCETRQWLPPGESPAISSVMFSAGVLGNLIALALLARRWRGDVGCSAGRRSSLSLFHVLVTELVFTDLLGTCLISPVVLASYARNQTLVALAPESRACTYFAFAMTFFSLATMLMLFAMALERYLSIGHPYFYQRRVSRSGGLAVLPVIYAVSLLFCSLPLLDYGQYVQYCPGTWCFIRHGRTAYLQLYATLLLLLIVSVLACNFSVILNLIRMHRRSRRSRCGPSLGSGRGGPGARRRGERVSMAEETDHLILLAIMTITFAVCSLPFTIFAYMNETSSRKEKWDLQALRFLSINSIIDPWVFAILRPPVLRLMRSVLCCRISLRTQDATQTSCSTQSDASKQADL

SMILES	PGE2 EC50 with compound
Cc1ccc(S(=O)(=O)Nc2ccc(Cl)cc2C(=O)c2ccc(F)cc2)cc1	1 nM (inactive)
O=C(/C(=C/O)N=Nc1ccccc1)c1ccc(Cl)cc1	7.05 nM (inactive)
O=C(c1ccco1)N(CCC(c1ccccc1)c1ccco1)Cc1ccc(F)cc1 (stereo unspecified)	0.84 nM (inactive)
Cc1ccc(S(=O)(=O)NCC(=O)N(c2ccccc2)C(C(=O)NCc2ccccc2)c2ccco2)cc1 (stereo unspecified)	0.62 nM (inactive)
N#CCCSc1ncnc2c1oc1ccccc12	2.48 nM (inactive)
CCOC(=O)CC(=O)CSc1ncnc2c1oc1ccccc12	2.96 nM (inactive)
Cc1noc(C)c1COC(=O)C(c1ccccc1)c1ccccc1	0.31 nM (inactive)
Cc1cc(=O)oc(C)c1C(=O)OC(C(=O)c1ccccc1)c1ccccc1 (stereo unspecified)	0.26 nM (inactive)
COc1ccc2cc(CN(Cc3ccco3)C(c3nnnn3C3CCCCC3)C(C)C)c(=O)[nH]c2c1 (stereo unspecified)	0.82 nM (inactive)
COc1ccc2cc3c(N)nn(C(=O)C4CCC(C(C)(C)C)CC4)c3nc2c1 (stereo unspecified)	0.34 nM (inactive)
CCc1nnc2n1N=C(c1ccc(-c3cc(Cl)ccc3Cl)o1)CS2	0.42 nM (inactive)
CCOC(=O)c1c(C=O)c(C)n(Cc2ccccc2Cl)c1C	0.46 nM (inactive)
CCOC(=O)c1c(C=O)c(C)n(Cc2ccc(C)cc2)c1C	0.36 nM (inactive)
Cc1cccc(NC(=O)CSc2ncnc3c2oc2ccccc23)c1	8.27 nM (inactive)
Cc1nc(SCCC(=O)O)c2ccccc2n1	15.1 nM (inactive)
COc1cc(/C=C/c2ccc3cccc([N+](=O)[O-])c3n2)ccc1OCC(=O)O	4.66 nM (inactive)
COC(=O)C1C(c2ccccc2)C(C(=O)OCc2ccco2)C1c1ccccc1 (stereo unspecified)	0.38 nM (inactive)
Fc1ccc(Sc2nc(-c3ccccc3)nnc2C(F)(F)F)cc1	1.16 nM (inactive)
CSc1nc(Oc2ccc(F)cc2)c2ccccc2n1	0.42 nM (inactive)
Cc1ccc(S(=O)(=O)c2c(C)cc(C)nc2N2CCCCC2)cc1	0.31 nM (inactive)
CC1=C/C(=C(/c2ccc(O)c(C)c2)c2ccccc2C(=O)O)C=CC1=O	0.75 nM (inactive)
CCOC(=O)c1c(CC(C)C)csc1N	0.39 nM (inactive)
Cc1cc(Br)c2nc3c(c(C(=O)O)c2c1)CCCCC3	11.9 nM (inactive)
CS(=O)(=O)N(Cc1ccccc1)c1ccccc1C(=O)Nc1ccccc1C(=O)NCc1ccco1	56.6 nM (inactive)

SMILES	PGE2 EC50 with compound
CCOc1ccccc1C(=O)Nc1ccccc1-c1ccccc1	0.2 nM (inactive)
O=C(N/N=C/c1ccc[nH]1)c1ccccc1OCc1ccccc1Cl	0.27 nM (inactive)
O=C(O)NCc1ccccc1 (tested in a mixture with another compound)	0.49 nM (inactive)
CCc1cc2cc(C)cc(C)c2nc1SCC(=O)N1CCCC1	0.43 nM (inactive)
CCOC(=O)Cn1c(=S)[nH]c2c(oc3ccc(Cl)cc32)c1=O	6.72 nM (inactive)
CCOc1ccc(OCC)c(NC(=O)CN2CCN(c3ccc(C)cc3C)CC2)c1	0.77 nM (inactive)
C=CCCC1(C)C(=O)N(c2ccccc2)c2ccccc21 (stereo unspecified)	0.41 nM (inactive)
CC1Cc2ccccc2N1CC(=O)NC(c1ccccc1)c1ccccc1 (stereo unspecified)	0.52 nM (inactive)
Cc1cc(C)n(CCOc2ccc(Cl)cc2Cl)n1	0.34 nM (inactive)
CCOc1cccc(CNc2ccc(O)cc2)c1OCc1ccc(Cl)cc1	0.78 nM (inactive)
COC(=O)c1ccccc1NC(=O)C(C)Oc1ccccc1 (stereo unspecified)	0.81 nM (inactive)
c1ccc(Cc2nc3ccccc3n2Cc2ccccc2)cc1	0.31 nM (inactive)
Cc1cccc(OCc2n[nH]c(=S)n2Cc2ccccc2)c1	0.47 nM (inactive)
COc1ccc(C(=O)O)cc1NC(=S)NC(=O)c1ccc(-c2ccc(Cl)cc2)o1	462 nM (inactive)
COCCn1c(SCC(=O)NCCc2ccccc2)nnc1-c1ccco1	0.68 nM (inactive)
CC(C)n1c2ccccc2c2nnc(SCC(=O)Nc3ccccc3C(=O)O)nc21	1.63 nM (inactive)
COc1ccc(C(=O)Nc2cc(C)nn2-c2nc3ccccc3[nH]2)c(OC)c1	0.24 nM (inactive)
Cc1cc(C)n(-c2cc(-c3ccccc3)nc(C)n2)n1	0.22 nM (inactive)
Cc1oc(-c2ccccc2)cc1C(=O)Nc1cccc(/C=C\C(=O)O)c1	inactive
c1cncc(-c2nc(N3CCOCC3)c3c4c(sc3n2)CCC4)c1	0.72 nM (inactive)
Cc1ccc(C2CC(c3cccs3)=NN2C(=O)c2ccc(Br)o2)cc1 (stereo unspecified)	0.31 nM (inactive)
Cc1ccc(Cl)cc1NC(=S)N(Cc1ccco1)C(C)c1cccs1 (stereo unspecified)	0.26 nM (inactive)
Cc1ccccc1NC(=S)N(Cc1ccco1)C(C)c1cccs1 (stereo unspecified)	0.4 nM (inactive)
O=C(NCc1ccco1)c1ccc(=O)[nH]n1	0.48 nM (inactive)

SMILES	PGE2 EC50 with compound
C/C(CCc1oc2ccccc2c1-c1ccc(C)o1)=N/O	0.47 nM (inactive)
Cc1ccc(-c2cc3nn(-c4ccccc4)c(N)c3c(=O)o2)cc1	1.29 nM (inactive)
Cc1ccc(N=Nc2c(N)[nH]n3c(=O)c4c(nc23)CCCC4)cc1	3.42 nM (inactive)
O=C(O)COc1ccc2occ(C(=O)c3ccccc3)c2c1	0.37 nM (inactive)
CCOc1nc(C)cc(C)c1S(=O)(=O)c1ccc(Cl)cc1	0.21 nM (inactive)
CC(/C=C1\SC(=S)N(C(C(=O)O)C(C)C)C1=O)=C\c1ccccc1 (stereo unspecified)	1.95 nM (inactive)
COc1ccccc1CNC(=O)C1(c2ccc(Cl)cc2)CC1	0.43 nM (inactive)
CCCCc1nc(N2CCOCC2)c(C#N)c2c1CCCC2	0.37 nM (inactive)
CCC(=O)N1CCN(c2nc(-c3ccccc3)c3c(c2C#N)CCCC3)CC1	0.31 nM (inactive)
CCOc1ccc(OCC)c(NC(=O)CN2CCN(c3cc(C)ccc3C)CC2)c1	0.45 nM (inactive)
Cc1occc1-c1nnc(SCC(=O)Nc2ccccc2N2CCCCC2)n1C	1.17 nM (inactive)
O=C(CNCc1ccccc1Cl)Nc1ccccc1N1CCCCC1	0.81 nM (inactive)
O=C(Cc1c(F)cccc1Cl)Nc1ccccc1N1CCCCC1	0.53 nM (inactive)
CC(C)(C)N(Cc1ccccc1)C(=O)c1ccc(Br)o1	0.51 nM (inactive)
COC(=O)NC1(C(F)(F)F)C(=O)NC(C)=C1C(=O)OC (stereo unspecified)	0.72 nM (inactive)
CCOC(=O)N1CCC(=C2c3ccc(Cl)cc3CCc3cccnc32)CC1	0.38 nM (inactive)
CCOC(=O)C1=C(C)N(C)C(C)=C(C(=O)OCC)C1c1ccccc1	0.51 nM (inactive)
CC1CCN(c2nc(-c3ccncc3)nc3ccccc23)CC1	0.52 nM (inactive)
Cc1nnc(SCC(=O)N2c3ccccc3C(C)(c3ccccc3)CC2(C)C)s1 (stereo unspecified)	0.37 nM (inactive)
O=C(c1ccc(Cl)cc1)c1oc2ccccc2c1CS(=O)c1ccc(Cl)cc1 (stereo unspecified)	0.25 nM (inactive)
O=C(COc1cccc2ccccc12)N1c2ccccc2CCc2ccccc21	0.35 nM (inactive)
Clc1ccc(Cl)c(-c2ccc(/C=N/c3ncn[nH]3)o2)c1	2.61 nM (inactive)
COc1ccccc1N(C(=O)NCc1ccccc1)C1=NCC(C)S1 (stereo unspecified)	0.21 nM (inactive)
CCn1c2ccc(OC)cc2c2nc3ccccc3nc21	0.85 nM (inactive)

SMILES	PGE2 EC50 with compound
O=c1cc(N2CCCCC2)c(-c2ccccc2)nn1Cc1ccccc1Cl	0.4 nM (inactive)
CC1=CC2C(C(C)C)CCC(C)(O)C2CC1 (stereo unspecified)	0.83 nM (inactive)
O=C(NCc1ccco1)C(c1cccs1)N(C(=O)Cc1cccs1)c1ccccc1 (stereo unspecified)	0.44 nM (inactive)
c1ccc(-c2noc(-c3ccccc3-c3ccccc3)n2)cc1	0.5 nM (inactive)
COc1ccc(CCN(Cc2nc(-c3ccccc3)no2)Cc2nc(-c3ccccc3)no2)cc1OC	0.49 nM (inactive)
c1ccc(-c2noc(-c3cccc4ccccc34)n2)cc1	0.52 nM (inactive)
COc1cc(-c2noc(-c3cccc(Cl)c3)n2)cc(OC)c1OC	0.47 nM (inactive)
COc1ccc(-c2noc(-c3ccccc3-c3ccccc3)n2)cc1OC	0.17 nM (inactive)
Cc1ccc(-c2csc3ncnc(N4CCc5ccccc5C4)c23)cc1	0.42 nM (inactive)
Cc1ccc(-c2nn3c(C)nnc3s2)cc1NCc1c(F)cccc1Cl	0.97 nM (inactive)
CC(C)Sc1nc2sc3c(c2c2nnc(SCC(=O)NCc4ccco4)n12)CCCC3	0.83 nM (inactive)
Cc1sc2ncnc(Sc3ccccc3C(=O)O)c2c1C	3.01 nM (inactive)
COc1cccc(-c2nc(N3CC(C)CC(C)C3)c3ccccc3n2)c1O (stereo unspecified)	0.13 nM (inactive)
CCSc1nc2c(c(=O)[nH]c(=O)n2C)n1Cc1ccc(Cl)cc1	0.83 nM (inactive)
C=CCOc1ccccc1CNc1cccc(F)c1	0.37 nM (inactive)
CCOc1cccc(CNc2ccc(O)cc2)c1OCc1ccccc1Cl	0.8 nM (inactive)
Cc1cc(SC(C)C(=O)O)nc2ccccc12 (stereo unspecified)	1.16 nM (inactive)
O=C(CSc1ncnc2c1oc1ccccc12)Nc1ccccc1F	1.24 nM (inactive)
O=[N+]([O-])c1ccc(Cl)c2c1C1C=CCC1C(c1ccccn1)N2 (stereo unspecified)	0.53 nM (inactive)
CC(=O)N(c1cccc(Br)c1)C1C=CS(=O)(=O)C1 (stereo unspecified)	0.92 nM (inactive)
Cc1nnc(SCC(=O)NC2CCCCC2)n1C1CCCCC1	0.89 nM (inactive)
CC(NC(c1ccccc1)c1ccccc1)C(=O)N1CCCc2ccccc21 (stereo unspecified)	0.36 nM (inactive)
O=C(COc1ccccc1)Nc1cc(C(F)(F)F)ccc1N1CCCC1	0.31 nM (inactive)
Cc1ccc(C(=O)O)cc1NC(=S)NC(=O)c1ccc(-c2ccccc2)cc1	1.3 nM (inactive)

Source: PubChem BioAssay AID1421 (Emory University Molecular Libraries Screening Center, 2008)
